Sfp inh: inhibitors of Bacillus subtilis Sfp phosphopantetheinyl transferase; AID 1490; Biochemical Sfp PPTase activity, qHTS; Q9F4F7; 310,000 compounds, 3.5% hits; Potency, µM, inactives show largest response in the series, negative = inhibition, most hits filed as inhibitors;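 further: the enzyme is Sfp with the accession as filed and its product quenches rhodamine fluorescence; 0% = enzyme reaction without inhibitor and -100% = no enzyme wells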
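Compounds were incubated with enzyme (final 15 nM) for 15 min at room temperature before substrate addition started the reaction. Fluorescence at 525 nm excitation, 598 nm emission was recorded immediately and after 30 minutes.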
TDP1 inh: blocks human tyrosyl-DNA phosphodiesterase 1. Q9NUW8. recombinant TDP1, AlphaScreen DNA substrate cleavage. Potency, µM (top dose mostly 130 µM), inactives show top-dose activity change, negative = inhibition, most hits filed as inhibitors. 350,000 compounds, 0.28% hits; further: on the % scale 0 is the no-effect control and ±100 the full control effect; nearly all actives have a fitted effect of over 40% in size
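Steps: enzyme plus compound, 15 min RT; add biotin/phosphotyrosine-FITC oligonucleotide (15 nM final), react 5 min; add donor/acceptor beads (10 ug/ml final), 10 min; read AlphaScreen. Tdp1 at 1 nM final.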
G9a inh: inhibitors of human histone lysine methyltransferase G9a; 350,000 compounds, 8.8% hits; Q96KQ7; Potency, µM (top dose mostly 102 µM), without a hit: at the top dose activity, negative = inhibition, actives largely listed as inhibitors; G9a H3K9 monomethylation, AlphaScreen, 2 h; further: on the % scale 0 is the no-effect control and ±100 the full control effect; nearly all actives have a fitted effect of over 75% in size
Target sequence (Q96KQ7 913-1193 limits assumed): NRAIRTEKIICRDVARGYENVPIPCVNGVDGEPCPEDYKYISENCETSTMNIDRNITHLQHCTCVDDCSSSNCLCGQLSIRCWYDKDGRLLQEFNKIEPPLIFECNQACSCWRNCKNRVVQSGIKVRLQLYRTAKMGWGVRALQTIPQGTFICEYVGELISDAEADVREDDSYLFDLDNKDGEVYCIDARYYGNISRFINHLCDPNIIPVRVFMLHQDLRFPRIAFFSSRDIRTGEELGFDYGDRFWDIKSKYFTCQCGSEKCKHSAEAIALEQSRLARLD
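Compounds were preincubated with 20 nM G9a for 15 min, after which biotinylated H3K9 peptide (500 nM) and SAM (20 uM) started a 2 h room-temperature reaction. Monomethylated product was quantified by antibody-based AlphaScreen chemiluminescence.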
JMJD2A Tudor inh: JMJD2A Tudor domain (human) inhibition. O75164. AlphaScreen JMJD2A-Tudor / H3K4me3 peptide binding. Potency, µM (top dose mostly 114 µM), for the others: at the highest dose activity change, negative = inhibition, actives largely listed as inhibitors. 390,000 compounds, 4.4% hits. AID 504339; further: on the % scale 0 is the no-effect control and ±100 the full control effect; nearly all actives have a fitted effect of over 50% in size
BAZ2B inh: BAZ2B (human) inhibition; Q9UIF8; AlphaScreen BAZ2B-H3K14Ac peptide displacement; Potency, µM (highest dose often 114 µM), inactives show top-dose activity change, negative = inhibition, actives largely listed as inhibitors; 360,000 compounds, 4.4% hits; further: on the % scale 0 is the no-effect control and ±100 the full control effect; nearly all actives have a fitted effect of over 60% in size
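Protein-peptide AlphaScreen: BAZ2B 50 nM, b-H3K14Ac 50 nM, 1x PBS pH 7.4 + 0.01% Tween-20. Preincubation 30 min RT; cpd 30 min RT (top 110 uM); beads 20 min RT, light-protected.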
HP1b chromo inh: blocks HP1-beta chromodomain binding to methylated histone tails | P83916 | AlphaScreen HP1-beta / biotin-H3K9me3 peptide binding | Potency, µM (titrated, usually from 114 µM), without a hit: at the highest dose activity change, negative = inhibition, most hits filed as inhibitors | 390,000 compounds, 0.56% hits | AID 540317; further: nearly all actives have a fitted effect of over 70% in size
Target sequence (P83916 whole entry, looked up): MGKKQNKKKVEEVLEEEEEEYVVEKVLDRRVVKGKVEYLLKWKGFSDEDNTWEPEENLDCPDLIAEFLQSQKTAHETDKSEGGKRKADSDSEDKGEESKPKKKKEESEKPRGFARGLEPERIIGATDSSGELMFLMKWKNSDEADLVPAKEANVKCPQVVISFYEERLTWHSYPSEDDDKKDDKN
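AlphaScreen: HP1-beta (50 nM) preformed 30 min with biotin-H3(1-18)K9me3 peptide (50 nM) in PBS pH 7.4, 0.01% Tween-20. Compound added for 30 min at RT, then streptavidin donor/nickel chelate acceptor beads (10 ug/mL) for 30 min.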
The depositor's hits bear a star; ? = inconclusive; . = no result given; [ ] = remark or other dose. A selection: hits, their analogues and other compounds. The true share with any hit is near 12%. The call rests on the fitted dose curve; in most records, active means well fitted curve in the direction sought with a large enough effect; inconclusive means small, poorly fitted or top-dose-only effect, or another doubt; inactive means no such curve, though single readings can be large; an effect the other way counts as inactive or inconclusive. Potency means the concentration at half of the fitted maximal effect.

SMILES	Sfp inh	TDP1 inh	G9a inh	JMJD2A Tudor inh	BAZ2B inh	HP1b chromo inh
Cc1nc2ccccc2n1CC(=O)N/N=C\c1ccccn1	?	2%	?	?	50µM*	33%
COc1ccccc1Nc1cc2ccccc2c(=O)[nH]1	.	2%	.	79µM*	.	.
c1nc(NCCc2cnc[nH]2)c2cc(-c3ccc4c(c3)OCO4)ccc2n1	.	9%	.	?	.	.
COc1ccc(S(=O)(=O)N2CCC(C(=O)Nc3ccc(Oc4ccccc4)cc3)CC2)cc1OC	.	.	3%[59 µM]	-3%	-1%	28%
COc1cc(C2C3=C(CCCC3=O)Nc3[nH]n(-c4ccccc4)c(=O)c32)ccc1OC(C)=O (stereo not given)	6%	7%	45µM*	-27%	?	15%
S=c1[nH]c2cnc(Cl)nc2[nH]1	.	.	.	40µM*	.	2%
O=[N+]([O-])c1ccc(O)c(C=Nc2ccc3nc(-c4ccccc4)[nH]c3c2)c1	19%	2%	7%[59 µM]	-25%	-6%	8%
CC(=O)/C(=N/Nc1ccccc1)Sc1nnc(C(O)c2ccccc2)n1-c1ccccc1 (stereo not given)	-11%	1%	45µM*	-24%	?	24%
CCCC(c1nnnn1Cc1ccco1)N1CCN(C2CCCC2)CC1 (stereo not given)	5%	4%	50µM*	?	?	2%
CC(C)CN(Cc1c(O)ccc2ccccc12)CC(C)C	5%	6%	.	-15%	?	14%
O=c1cc(O)n(-c2ccccc2)c(=S)[nH]1	35µM*	-7%	18µM*	-20%[11.4 µM]	1%	-5%
CC(=O)N1CCC2(CC1)CN(C(c1ccccc1)c1ccccc1)C2	0%	.	-3%[12.7 µM]	.	.	.
COc1cccc(CNC(=O)c2ccc(Cn3c(SCc4ccccc4)nc4cccnc43)cc2)c1	.	-6%	-25%[59 µM]	-18%	-26%	14%
C/C(=N\NC(N)=S)C1(C)CCCCC1	?	5%	50µM*	35µM*	-35%	-17%
COC(=O)c1c(NS(C)(=O)=O)sc2c1CCCC2	18µM*	11%	?	-20%	-6%	34%
Cc1c(C(=O)O)sc2nc(/C=C/c3cccc(F)c3)[nH]c(=O)c12	9%	.	3%	-3%	?	43%
CC(=O)Oc1ccc2c(=O)c(/C=N/c3cc(=O)[nH]c(=S)[nH]3)coc2c1	-23%	79µM*	35µM*	-20%	-24%	20%
CC(=O)c1ccc(NC(=S)NCc2cccnc2)cc1	14%	-5%	-22%	-25%	-32%	36%
COc1ccc(-n2sc3c(c2=S)-c2cc(OC)ccc2NC3(C)C)cc1	?	8%	10µM*	3.2µM*	11µM*	10µM*
Cc1noc(NS(=O)(=O)c2ccc(N/C=C\C(=O)c3cccc4ccccc34)cc2)c1C	79µM*	6%	?	?	50µM*	?
O=C(N/N=C/c1ccc(Cl)cc1Cl)c1cccc(N2CCCC2=O)c1	-42%	.	-4%	-11%	-8%	9%
COc1ccc(-n2nnnc2SCC(=O)NCc2ccco2)cc1OC	11%	6%	50µM*	-22%	?	5%
COc1ccc(C(=O)N2CCC(C(=O)N3CCN(Cc4ccccc4)CC3)CC2)cc1	1%	3%	34%	-12%	-11%	9%
CCOC(=O)N1CCc2c(sc3c2c(=O)n(Cc2ccccc2)c(=O)n3Cc2cccc(Cl)c2)C1	.	4%	-32%[59 µM]	-9%	-29%	25%
CCC(Sc1nc(-c2ccccc2)c(-c2ccccc2)[nH]1)C(=O)O (stereo not given)	15%	.	50µM*	-27%	-21%	8%
SMILES	Sfp inh	TDP1 inh	G9a inh	JMJD2A Tudor inh	BAZ2B inh	HP1b chromo inh
S=c1[nH]nc(Cc2n[nH]c(=S)n2-c2ccccc2)n1-c1ccccc1	?	.	10µM*	8.9µM*	-3%	40%
O=C(NC1CCCC1)c1ncn[nH]1	-7%	-5%	20%[59 µM]	32µM*	45µM*	45%
O=c1cc2c(n[nH]1)CCCC2	6%	0%	?	56µM*	?	22%
COc1ccccc1NC(=O)C(=O)NCC(c1ccco1)N1CCc2ccccc21 (stereo not given)	.	7%[0.505 µM]	?	-34%	-11%	-7%
CC(=O)NC1C(O)C[C@@](O)(C(=O)O)OC1[C@@H](O)C(O)CO (stereo not given in full)	13%	9%[56.1 µM]	.	.	.	.
NN/C(=C\[N+](=O)[O-])Nc1ccc(Cl)cc1	-7%	8%	1.3µM*	?	?	3%
Cc1cc(=O)oc2cc(NC(=O)c3cc([N+](=O)[O-])ccc3N3CCOCC3)ccc12	-2%	-1%	40µM*	-23%	-11%	9%
CC(=O)N1CCc2cc(CNS(=O)(=O)c3cccs3)ccc21	.	5%	-1%[59 µM]	-18%	-1%	25%[57 µM]
Cc1ccc(N2CCOCC2)c2c1C(=O)c1ccccc1C2=O	1%	3%	3.5µM*	32µM*	14µM*	13µM*
COc1cc(NS(=O)(=O)c2ccc([N+](=O)[O-])cc2)c2ncccc2c1	6%	24%	.	56µM*	.	.
C/C(N)=C(/C#N)C(=O)COC(=O)c1cc(-c2ccc(Br)cc2)nc2ccccc12	3%	3%	1.8µM*	-4%	16%	14%
O=C(COc1ccc(Cl)cc1Cl)NNC(=S)Nc1ccc(F)cc1	25%	9%	11µM*	-24%	-3%	-12%
COc1ccc(CCNC(=O)CSc2ccc(-c3ccco3)nn2)cc1OC	?	-5%	45µM*	-8%	4%	52%
O=C(NCCc1c[nH]c2ccccc12)OCCCCOC(=O)NCCc1c[nH]c2ccccc12	.	6%	8%[2.33 µM]	?	?	-16%
CN(C)c1ccc(CNS(=O)(=O)c2ccc(-c3cc(C(F)(F)F)on3)s2)cc1	.	-3%	-20%[59 µM]	-20%	-7%	19%
Cc1cc(N2CCN(c3ccccc3)CC2)nc(-n2nc(C)cc2C)n1	8%	4%	11%[2.33 µM]	45µM*	?	16%
CN1CCCN(S(=O)(=O)c2ccc(O)c(C(=O)O)c2)CC1	9%	.	79µM*	-15%	-12%	22%

From PubChem
